According to PubChem BioAssay (NCI):
The panel holds about 83,000 compounds, 20% with a hit somewhere; the sample as a whole holds those more often.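 Assay: single dose, 48 h. Readout: percent growth (0 = no net growth; negative = cell death). Active: <10.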 Values without a mark were called inactive. The source made the active and inactive calls.

tested on: SN12C renal; assay: NCI-60 one-dose screen, 48 h (100 = growth as untreated, 0 = no growth, -100 = all killed); settings: 10 µM unless noted
Method: Growth inhibition of the SN12C human tumor cell line is measured as a screen for anti-cancer activity. Cells are grown in 96 well plates and exposed to the test compound for 48 hours. Compounds are tested at a single concentration, which is 10^-5 M for most compounds. The reported endpoint is percent growth (GI% or GIPRCNT), where numbers from 0 - 100% represent growth inhibition, and numbers from -100% - 0 represent cell death. For example, a value of 40 represents 60% growth inhibition. A value of 0 means no net growth occurred over the course of the experiment. A value of -40 indicates 40% of cells at the beginning of the experiment died by the end of the experiment. A value of -100 means all cells are dead at the end of the experiment.
NCI-60 Human Tumor Cell Lines Screen was performed using the standard one-dose NCI protocol, which is described in more detail at https://dtp.cancer.gov/discovery_development/nci-60/default.htm.
Compounds with GIPRCNT values below 10 were considered active. Activity score was based on GIPRCNT using the following formula: […]
Score is 0 for GIPRCNT values of 100 or above, 50 for GIPRCNT values of 0, and 100 for GIPRCNT values of -100.

How did the growth turn out when COc1cc(C2CC(C3C(=O)N(C)C(=O)N(C)C3=O)=NN2c2cc(Cl)cc(Cl)c2)cc(OC)c1OC (stereo not given) was run?
Its growth is 93.6%.

COc1cccc(-c2nc3cc(NC(=O)c4ccc(Cl)c(C#N)c4)ccc3o2)c1 was tested. Which growth did it give?
Its growth is 40.2%.

Which growth does the source give for O=C1C2C(C(=O)N1CC[Se][Se]CCN1C(=O)C3C(C1=O)[C@H]1C=C[C@@H]3C1)[C@H]1C=C[C@@H]2C1 (stereo not given in full) here?
Its growth is 3.39% (active).

Which growth does the source give for COc1cccc(/C=C2\Cc3ccccc3C2=O)c1 here?
Its growth is 98.8%.

For Cc1n(Cc2ccc3ccccc3c2)cc[n+]1Cc1ccc2ccccc2c1, which growth is on record?
Its growth is 2.52% (active).

For O=CN1N=C(c2ccc(Nc3ccnc4cc(Cl)ccc34)cc2)CC1c1ccc(Cl)cc1 (stereo not given), which growth is on record?
Its growth is 36.1%.

With CN1C(=O)C(C2=NN(C=O)C(c3ccc(F)cc3)C2)C(=O)N(C)C1=O (stereo not given) as the compound, how does the growth read?
The growth was 97.3%.

How did the growth turn out when COC(=O)CC1=C(c2ccc([N+](=O)[O-])cc2)CCC1=O was run?
Its growth is 103%.

How did the growth turn out when C(=C1c2ccccc2-c2ccccc21)c1ccncc1 was run?
Its growth is 51.2%.

Which growth does the source give for COC(=O)[C@H](Cc1cn(C)cn1)NC(=O)[C@H](Cc1ccccc1)NC(=O)Nc1cc(C(F)(F)F)cc(C(F)(F)F)c1 here?
The growth was -96.1% [100 µM] (active).

O=C(CC(C(=O)c1ccccc1)N1CCN(Cc2ccccc2)CC1)c1ccccc1 (stereo not given) was tested. Which growth did it give?
Its growth is 99.3%.

Which growth does the source give for CCN1CC2=C(Nc3nc(SC)[nH]c(=O)c3C2c2cc(OC)c(OC)c(OC)c2)/C(=C/c2cc(OC)c(OC)c(OC)c2)C1 (stereo not given) here?
Its growth is 95.9%.

For CCOC(=O)c1sc(NC(=O)COc2cccc(/C=C3\CCc4cc(OC)ccc4C3=O)c2)nc1C, which growth is on record?
The growth was 48.9%.

With NC(=NCCCCCCN=C(N)/N=C(\N)Nc1ccc(Cl)cc1)/N=C(\N)Nc1ccc(Cl)cc1 as the compound, how does the growth read?
The growth was 5.89% (active).

With Cc1sc2nc3c4ccccc4c(NCCCN(C)C)nn3c(=O)c2c1C as the compound, how does the growth read?
Its growth is 53.4%.

How did the growth turn out when COc1ccc2c(c1)CC/C(=C\c1ccc(OCC(=O)Nc3nc4ccccc4s3)cc1)C2=O was run?
Its growth is 88.3%.

How did the growth turn out when CCN(CC)CCNCC(=O)Oc1ccc(/C=C/C(=O)CC(=O)/C=C/c2ccc(OC(=O)CNCCN(CC)CC)c(OC)c2)cc1OC was run?
The growth was 4.14% (active).

Which growth does the source give for Cc1cc(=O)oc2cc(OCCn3c(C)nn(-c4ccc(Cl)cc4)c3=O)ccc12 here?
Its growth is 51.8%.

COc1c(O)cc2c(c1CC=C(C)C)OC(=O)c1c(cc(O)c(CC=C(C)C)c1O)O2 was tested. Which growth did it give?
The growth was 10.4%.

Nc1ccn(C2O[C@H](CO)[C@@H](O)[C@@H]2O)c(=O)n1 (stereo not given in full) was tested. Which growth did it give?
Its growth is 37.1%.

How did the growth turn out when C[C@H]1O[C@@H](O[C@H]2[C@@H](O)C[C@H](O[C@H]3[C@@H](O)C[C@H](O[C@H]4CC[C@]5(C)C6CC[C@]7(C)[C@@H](C8=CC(=O)OC8)CC[C@]7(O)C6CC[C@@H]5C4)O[C@@H]3C)O[C@@H]2C)C[C@H](O)[C@@H]1O (stereo not given in full) was run?
Its growth is -52.4% (active).

How did the growth turn out when Nc1c(C(=O)Nc2cccc(Cl)c2)sc2nc3c(cc12)C(O)CCC3 (stereo not given) was run?
Its growth is 35.5%.

Which growth does the source give for C[C@H]1c2cccc(O)c2C(O)=C2C(=O)[C@]3(O)C(O)=C(C(N)=O)C(=O)[C@@H](N(C)C)[C@@H]3[C@@H](O)[C@@H]21 here?
Its growth is 53.6%.

CC(C)=CCCC(C)c1ccc(C)c2c1OCN(CC1CCNCC1)C2 (stereo not given) was tested. Which growth did it give?
The growth was 76.7%.

With Nc1ccc2c(c1)Cc1cc(Cl)c(Cl)cc1-2 as the compound, how does the growth read?
The growth was 57.2%.

Nc1nc(NC2CC2)c2ncn(C3C=CC(CO)C3)c2n1 (stereo not given) was tested. Which growth did it give?
Its growth is 98.2%.

Cc1ccc(C(=O)Cc2ccccc2)c(O)c1 was tested. Which growth did it give?
The growth was 94.8%.

For CCSCC1CC(O)(c2ccccc2)C(c2ccccc2)C(c2ccc(Cl)cc2)O1 (stereo not given), which growth is on record?
The growth was -49.9% (active).

How did the growth turn out when COC(=O)N/N=C/c1coc2ccc(Cl)cc2c1=O was run?
Its growth is 88.1%.

How did the growth turn out when O=C(CSc1nnc(-c2cc(-c3ccccc3)nc3ccccc23)o1)c1ccc(Br)cc1 was run?
Its growth is 98%.

How did the growth turn out when CC[N+](CCCCCCCCCC[N+](CC)(c1ccccn1)c1ccccn1)(c1ccccn1)c1ccccn1 was run?
The growth was 5.03% (active).

With Cc1ccc2nc(-c3ccc(N(C)C)c(Br)c3)cn2c1 as the compound, how does the growth read?
The growth was 94.8%.

N=C1c2nc3n(c2C(=O)c2nc4n(c21)CCCCC4)CCCCC3 was tested. Which growth did it give?
Its growth is 106%.

With CC(=O)c1ccc(NS(=O)(=O)c2ccc([N+](=O)[O-])cc2)cc1 as the compound, how does the growth read?
The growth was 99.5%.

For COCCOCCOCCOCCOc1ccc2c(c1)C(=O)c1nc3ncccc3c(=O)n1-2, which growth is on record?
Its growth is -93% (active).

CCOC(=O)c1cnc2c(C)cc(C)cc2c1NCCCN(C)C was tested. Which growth did it give?
The growth was 37.6%.

With c1ccc(N2c3nc4ccccc4cc3Sc3cc4ccccc4nc32)nc1 as the compound, how does the growth read?
The growth was 76.1%.

For Cc1ccc(NC(=O)c2sc3nc4c(cc3c2N)C(=O)CCC4)cc1, which growth is on record?
The growth was 87.8%.

With NC(=O)c1cc(Cl)ccc1NC(=O)c1ccccc1-c1ccccc1 as the compound, how does the growth read?
Its growth is 51.9%.

Which growth does the source give for CC[n+]1c(/C=C/c2ccc(N3CCCC3)cc2)cccc1/C=C/c1ccc(N2CCCC2)cc1 here?
Its growth is -79.9% (active).
